Experimental data reported in PubChem BioAssay AID720597 (Broad Institute, 2013).
Potency and affinity values are given separately. Active and inactive are the calls of the source.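 Rule for the calls: active = fitted half-maximal dose no more than twice the top valid tested dose, for compounds that lower signal; inconclusive = fit invalid, or curve flat with activity between -70 and -30; inactive = potency past limit, curve flat within ±30, or signal increasing.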

Molecular target: NAD-dependent protein deacylase sirtuin-5, mitochondrial (Homo sapiens) (UniProt Q9NXA8)
Sequence (Q9NXA8 whole entry, looked up): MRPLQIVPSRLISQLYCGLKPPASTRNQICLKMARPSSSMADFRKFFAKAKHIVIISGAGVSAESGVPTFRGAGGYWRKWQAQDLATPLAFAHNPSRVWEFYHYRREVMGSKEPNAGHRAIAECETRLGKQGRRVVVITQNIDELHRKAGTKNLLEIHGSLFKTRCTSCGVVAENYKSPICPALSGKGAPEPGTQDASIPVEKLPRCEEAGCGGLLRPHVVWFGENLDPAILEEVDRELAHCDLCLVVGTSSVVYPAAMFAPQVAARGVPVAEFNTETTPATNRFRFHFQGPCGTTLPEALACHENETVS
Assay: blockers of sirtuin-5 peptide desuccinylation – biochemical, fluorescence imaging, cherry-pick, set 6, dose response (AID 720597);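 note: lower AMC signal can also come from blocking the trypsin step; 0% = median of neutral control wells and -100% = median of positive control wells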
Details: Purified SirT5, succinyl-peptide-AMC/trypsin fluorescence; series mostly up to 15 µM; activity change, negative = inhibition: at the top concentration

Activity change, negative = inhibition, inactive:
COc1ccc(S(=O)(=O)N(C)C[C@@H]2OCCCC[C@H](C)Oc3ccc(NS(=O)(=O)c4ccc(C)cc4)cc3C(=O)N([C@H](C)CO)C[C@H]2C)cc1 -12.7%
C[C@@H]1CN([C@@H](C)CO)C(=O)c2cc(NS(=O)(=O)c3ccccc3)ccc2O[C@@H](C)CCCCO[C@H]1CN(C)S(=O)(=O)c1ccc(Cl)cc1 -18.9%
C[C@@H]1CN([C@H](C)CO)S(=O)(=O)c2ccc(C#Cc3ccccc3F)cc2O[C@H]1CN(C)C(=O)c1ccc2c(c1)OCO2 22.1%
COCC(=O)N1C[C@@H]2[C@H](c3ccccc31)[C@H](CO)N2Cc1cc(F)ccc1F 20.2%
C[C@@H]1CN([C@@H](C)CO)S(=O)(=O)c2ccc(C#Cc3ccc(F)cc3)cc2O[C@@H]1CN(C)S(=O)(=O)c1ccc(F)cc1 -16.3%
CO[C@@H]1CN(C)C(=O)c2ccc(NS(C)(=O)=O)cc2OC[C@@H](C)N(Cc2nccs2)C[C@H]1C -9.11%
Cc1ccc(S(=O)(=O)N(C)C[C@@H]2OCCCC[C@@H](C)Oc3ccc(NS(=O)(=O)c4ccc(Cl)cc4)cc3C(=O)N([C@H](C)CO)C[C@H]2C)cc1 -25.3%
C[C@@H]1CN([C@@H](C)CO)C(=O)c2cccc(NC(=O)c3ccncc3)c2O[C@H]1CN(C)S(C)(=O)=O 21.9%
C[C@H](CO)N1C[C@H](C)[C@H](CN(C)S(=O)(=O)c2ccc(Cl)cc2)OCCCC[C@H](C)Oc2ccc(NC(=O)Nc3ccc4c(c3)OCO4)cc2C1=O -12.6%
CC(=O)N(C)C[C@H]1Oc2ncc(C#CCC3CCCC3)cc2C(=O)N([C@@H](C)CO)C[C@H]1C -16.3%
C[C@@H]1CN([C@@H](C)CO)C(=O)Cc2cc(NS(=O)(=O)c3ccc(Cl)cc3)ccc2O[C@H]1CN(C)Cc1ccc(Cl)c(Cl)c1 5.95%
O=C(Nc1ccccc1F)N1C[C@@H]2N[C@H](C1)C2c1ccc(/C=C/c2ccccc2)cc1 (stereo not given in full) -14.4%
C[C@@H]1CCCCO[C@@H](CN(C)S(=O)(=O)c2ccc(Cl)cc2)[C@H](C)CN([C@@H](C)CO)C(=O)c2cc(NS(=O)(=O)c3ccccc3)ccc2O1 -16.3%
O=C(C[C@@H]1C[C@H]2c3cc(NC(=O)c4ccc5c(c4)OCO5)ccc3O[C@H]2[C@H](CO)O1)NCc1ccc(Oc2ccccc2)cc1 -12.9%
Cc1cccc(S(=O)(=O)N(C)C[C@@H]2OCc3ccccc3-c3c(n(C)c4ccccc34)C(=O)N([C@H](C)CO)C[C@@H]2C)c1 -6.71%
CC(C)NC(=O)N(C)C[C@H]1Oc2ccc(NC(=O)Cc3ccccc3)cc2C(=O)N([C@H](C)CO)C[C@@H]1C 8.2%
COc1ccccc1C#Cc1cnc2c(c1)C(=O)N([C@@H](C)CO)C[C@H](C)[C@@H](CN(C)C)O2 -8.09%
Cc1ccc(S(=O)(=O)N(C)C[C@@H]2OCCCC[C@@H](C)Oc3ccc(NS(=O)(=O)c4ccc(F)cc4)cc3C(=O)N([C@@H](C)CO)C[C@@H]2C)cc1 -6.02%
C[C@@H]1CN([C@H](C)CO)C(=O)Cc2cc(NC(=O)Nc3ccc(F)cc3)ccc2O[C@@H]1CN(C)Cc1ccc2c(c1)OCO2 -8.82%
O=C(NC1CCCC1)[C@H]1[C@H](CO)[C@H]2Cn3c(ccc(-c4ccncc4)c3=O)[C@H]2N1CCc1ccccc1 1.4%
CCOC(=O)N(C)C[C@H]1OCc2ccccc2-c2ccccc2C(=O)N([C@H](C)CO)C[C@@H]1C -2.78%
C[C@H]1CN([C@@H](C)CO)S(=O)(=O)c2ccc(/C=C/c3ccccc3)cc2O[C@H]1CN(C)C(=O)NC1CCCC1 2.54%
C[C@@H]1CN([C@H](C)CO)C(=O)c2c(c3ccccc3n2C)-c2ccccc2CO[C@@H]1CN(C)S(=O)(=O)c1ccc(Cl)cc1 -23.3%
Cc1cccc(-c2ccc([C@H]3[C@H](CO)N4CCCCN(S(=O)(=O)c5cccc(C)c5)C[C@@H]34)cc2)c1 -30.5%
C[C@H](CO)N1C[C@H](C)[C@H](CN(C)Cc2cccc(F)c2)Oc2ncc(C#C[C@@H](C)O)cc2C1=O -7.02%
COc1ccc(S(=O)(=O)Nc2ccc3c(c2)C(=O)N([C@@H](C)CO)C[C@@H](C)[C@@H](CN(C)Cc2ccc(C(F)(F)F)cc2)OCCCC[C@@H](C)O3)cc1 -5.76%
C[C@@H]1CN([C@@H](C)CO)S(=O)(=O)c2ccc(C#Cc3ccc(F)cc3)cc2O[C@H]1CN(C)S(=O)(=O)c1ccc(F)cc1 -1.34%
C[C@@H]1CN([C@@H](C)CO)C(=O)c2cc(NC(=O)Nc3ccc(F)cc3)ccc2O[C@@H]1CN(C)S(=O)(=O)c1ccc(Cl)cc1 5.11%
COc1cccc(S(=O)(=O)N(C)C[C@H]2Oc3cc(C4=CCCC4)ccc3S(=O)(=O)N([C@H](C)CO)C[C@H]2C)c1 -11.6%
C[C@H]1CN([C@@H](C)CO)C(=O)c2cccc(NC(=O)CCCCCC(=O)Nc3ccccc3N)c2O[C@@H]1CN(C)Cc1ccc(Oc2ccccc2)cc1 -22.4%
CCCNC(=O)N(C)C[C@H]1Oc2cc(C#CC(C)C)ccc2S(=O)(=O)N([C@H](C)CO)C[C@@H]1C 8.83%
COc1ccc(S(=O)(=O)N(C)C[C@@H]2OCCCC[C@H](C)Oc3ccc(NS(=O)(=O)c4ccc(C)cc4)cc3C(=O)N([C@H](C)CO)C[C@@H]2C)cc1 -0.742%
COCC(=O)Nc1ccc2c(c1)OC[C@H](C)N(CC1CC1)C[C@@H](C)[C@@H](OC)CN(C)C2=O 13.3%
CC(C)C#Cc1cnc2c(c1)C(=O)N([C@@H](C)CO)C[C@H](C)[C@@H](CN(C)C(=O)CN1CCOCC1)O2 11.3%
COc1cccc(S(=O)(=O)N(C)C[C@@H]2Oc3cc(C4=CCCCC4)ccc3S(=O)(=O)N([C@H](C)CO)C[C@H]2C)c1 10.5%
COc1ccc(S(=O)(=O)N(C)C[C@@H]2Oc3c(NS(C)(=O)=O)cccc3C(=O)N([C@@H](C)CO)C[C@H]2C)cc1 1.21% [at 12 µM]
O=C(CCN1CCCCC1)N[C@@H]1CC[C@H](CC(=O)N2CCC(Cc3ccccc3)CC2)O[C@@H]1CO -14.1%
COc1ccc([Si](C)(C)[C@@H]2[C@@H](CCO)O[C@]3(C(=O)N(Cc4cccc(NC(C)=O)c4)c4ccccc43)[C@H]2C)cc1 -7.91%
CN(C)Cc1cn(CC[C@@H]2CC[C@H](N)[C@H](CO)O2)nn1 -7.3%
CO[C@H]1CN(C)C(=O)c2cc(NC(=O)NC(C)C)ccc2OC[C@@H](C)N(C(=O)CC2CC2)C[C@@H]1C -9.33%
